DT40 TDP1 CPT: DT40-hTDP1 cell growth loss with CPT | 420,000 tested, 12% active | chicken DT40 Tdp1-/-;hTDP1 cells + 20 nM CPT, ATP luminescence, 48 h | AID 686979 | Potency, µM (series often up to 46.2 µM), for inactives: top-dose activity change, negative = growth inhibition, hits mostly inhibitors; also: potency is read from the fitted curve at half-maximal effect; % is scaled to controls: 0 for no effect and ±100 for the full control effect; nearly all actives have a fitted effect of over 55% in size
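Chicken DT40 Tdp1-/- cells complemented with human TDP1, 400 cells/well, exposed to compounds plus 20 nM camptothecin for at least 48 h at 37 C; viability read as ATP content by CellTiter-Glo luminescence.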
IL-1B inflam inh: inhibitors of inflammasome signaling (IL-1 beta secretion); 360,000 tested, 4.7% active; AID 743279; activity change, % at 57.5 µM; THP-1 LPS/ATP IL-1B secretion, AlphaLISA, 16 h; stronger effect = lower value; in the data active = activity change below about -50%; inconclusive = mostly about -30% to -49%; also: % is scaled to controls: 0 for no effect and ±100 for the full control effect
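THP-1 cells pretreated 1 hr with compounds (up to 57.5 uM final), then stimulated with LPS (250 ng/mL final) plus ATP (1.25 mM final); secreted IL-1B measured by AlphaLISA after 16 hr, decreased signal indicating inhibition.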
TDP1 cell noCPT: qHTS for Inhibitors of human tyrosyl-DNA phosphodiesterase 1 (TDP1): qHTS in cells in absence of CPT; DT40 Tdp1-/- hTDP1 cells, no CPT, ATP luminescence, 48 h; 420,000 tested, 15% active; AID 686978, 2013; Potency, µM (highest dose often 46.2 µM), inactives show at the top dose activity change, negative = growth inhibition, actives largely listed as inhibitors; also: potency is read from the fitted curve at half-maximal effect; % is scaled to controls: 0 for no effect and ±100 for the full control effect; nearly all actives have a fitted effect of over 55% in size
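Cells were dispensed at 400 per well, compounds added by pin tool, plates incubated ≥48 hr at 37 °C, then CellTiter-Glo added for 30 min at room temperature before luminescence reading. Line: DT40 Tdp1-/- complemented with hTDP1; camptothecin omitted.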
TGFb inhibitor: inhibitors of TGF-b signaling; Potency, µM (doses to about 46.1 µM), for the others: at the top dose activity, negative = inhibition, usual class: inhibitors; 410,000 tested, 1.2% active; HepG2 CAGA-GFP TGF-b/SMAD3 reporter, GFP fluorescence, 18 h; TGF-beta stimulated, 500 pg/mL final; also: potency is read from the fitted curve at half-maximal effect; % is scaled to controls: 0 for no effect and ±100 for the full control effect; nearly all actives have a fitted effect of over 65% in size
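Inhibition of TGF-beta-driven CAGA-GFP reporter expression in HEPG2 cells is measured by cellular GFP fluorescence after 18 h stimulation with 500 pg/mL recombinant TGF-beta in 1% FBS medium at 37 degrees C.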
HepG2 viability: HepG2 cytotoxicity, counter-screen for TGF-b inhibitors. HepG2 CAGA-GFP viability, ATP luminescence, 18 h. Potency, µM (top dose mostly 46.1 µM), without a hit: top-dose activity change, negative = cytotoxicity, most hits filed as cytotoxic. AID 588856. 410,000 tested, 0.76% active; also: potency is read from the fitted curve at half-maximal effect
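HepG2 CAGA-GFP cells (1000/well, DMEM with 1% FBS) received compound, then TGF-beta at 500 pg/mL final, and were incubated 18 hours at 37 degrees C. Viability was read by CellTiter-Glo luminescence. Media-only wells were set as complete cell-killing and DMSO as no toxicity.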
TDP1 block: inhibitors of human tyrosyl-DNA phosphodiesterase TDP1; Q9NUW8; recombinant TDP1, AlphaScreen DNA substrate cleavage; Potency, µM (top dose mostly 130 µM), for inactives: at the highest dose activity change, negative = inhibition, hits mostly inhibitors; 350,000 tested, 0.28% active; also: potency is read from the fitted curve at half-maximal effect; % is scaled to controls: 0 for no effect and ±100 for the full control effect; nearly all actives have a fitted effect of over 40% in size
Target sequence (Q9NUW8 whole entry, looked up): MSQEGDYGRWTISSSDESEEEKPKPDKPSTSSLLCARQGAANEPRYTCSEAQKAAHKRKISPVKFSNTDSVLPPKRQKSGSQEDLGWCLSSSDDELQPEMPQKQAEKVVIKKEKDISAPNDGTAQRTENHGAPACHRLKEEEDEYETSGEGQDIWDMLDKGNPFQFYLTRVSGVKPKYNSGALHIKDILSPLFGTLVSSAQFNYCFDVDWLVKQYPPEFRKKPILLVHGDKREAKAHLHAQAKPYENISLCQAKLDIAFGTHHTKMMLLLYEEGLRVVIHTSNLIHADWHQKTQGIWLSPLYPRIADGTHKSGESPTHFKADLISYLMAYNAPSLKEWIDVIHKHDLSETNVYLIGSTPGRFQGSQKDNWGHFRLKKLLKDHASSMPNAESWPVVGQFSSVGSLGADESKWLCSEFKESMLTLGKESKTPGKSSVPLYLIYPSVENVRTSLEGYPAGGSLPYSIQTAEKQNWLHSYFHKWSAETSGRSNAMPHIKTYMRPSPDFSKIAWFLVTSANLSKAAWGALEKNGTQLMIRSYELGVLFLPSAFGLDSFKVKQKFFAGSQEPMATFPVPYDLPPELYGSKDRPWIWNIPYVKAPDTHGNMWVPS
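Recombinant human Tdp1 (E. coli-expressed, 1 nM final) preincubated with compounds 15 min at room temperature, then 5'-biotin/3'-phosphotyrosine-FITC DNA substrate (15 nM final) added for 5 min. AlphaScreen beads (10 ug/ml final) added 10 min; cleavage lowers signal.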
* marks the source's active call; other numbers are inactive results; u = inconclusive; x = no result shown; ! = repeats disagree; [ ] = another dose, or the depositor's remark. Compounds with a hit are over-represented: about 19% of the library has one in this group of screens. Unless noted, calls follow the shape of the dose curve; as a rule, active = well fitted curve in the direction sought with a large enough effect; inconclusive = small, poorly fitted or top-dose-only effect, or another doubt; inactive = no such curve, though single readings can be large; an effect the other way counts as inactive or inconclusive.

SMILES	DT40 TDP1 CPT	IL-1B inflam inh	TDP1 cell noCPT	TGFb inhibitor	HepG2 viability	TDP1 block
CCOP(=O)(OCC)C(O)c1cccc([N+](=O)[O-])c1 (stereo not drawn)	2.4%	43.7	24.9%	1.1%	5.0%	6.3%
CC1OC1P(=O)(O)O (stereo not drawn)	x	x	x	x	x	-6.1%[56.1 µM]
O=C(O)c1[nH]n(-c2ccc(S(=O)(=O)O)cc2)c(=O)c1N=Nc1ccc(S(=O)(=O)O)cc1	u	x	u	4.0%	3.6%	x
O=c1c2ccccc2nc(CSc2ncnc3nc[nH]c23)n1-c1ccc(Cl)c(Cl)c1	7.08µM*	12.3	10µM*	-1.3%	4.5%	2.1%
COC(=O)C1=C(c2cccc(OCc3ccccc3)c2)C[C@@H]2CC[C@H]1N2C(=O)NCCCOC(C)C	20.6µM*	u	18.4µM*	u	-5.6%	2.0%
Cc1ccc(CN2C3CCCC2CC(NC(=O)c2ccc(F)cc2)C3)cc1 (stereo not drawn)	-9.3%	-16.3	u	-12.1%	-21.1%	2.4%
COc1ccc(C2CN(C)CC2C(=O)c2ccc(F)cc2)cc1Cl (stereo not drawn)	-13.9%	-57.9*	20.6µM*	-14.1%	-16.1%	-3.8%
COc1cc2c(cc1OC)-c1c(OC)c(OC)cc3c1C(C2)N(C)CC3 (stereo not drawn)	u	-5.7	u	23.5%	-17.0%	2.1%
CC(C)c1cccc(O)c(=O)c1	6.51µM*!	0.0	22.4µM*	2.7%	4.2%	13.4%
O=C(OCCN1CCCCC1)C(O)(c1ccccc1)c1ccccc1	7.4%	x	-0.5%	x	x	x
COc1ccc(C(O)P(=O)(OC2CCCCC2)c2ccc(N(C)C)cc2)cc1OC (stereo not drawn)	-24.7%	-1.2	-0.2%	u	-2.3%	4.2%
COC(=O)C1=C(c2ccc(F)cc2F)C[C@@H]2CC[C@H]1N2C(=O)N1CCC(O)CC1	11.2%	29.5	-12.9%	-8.5%	0.9%	0.6%
COc1ccc2c(c1)[C@@]13CCCC[C@H]1[C@@H](C2)NCC3	x	x	x	x	x	10.2%[56.1 µM]
CC(C)CCCC1(C)C=Cc2c(O)c3c(c(CCC(C)C)c2O1)OC12C(CC4CC1C(C)(C)OC2(CCC(C)C(=O)O)C4O)C3=O (stereo not drawn)	-12.8%	x	-7.1%	x	x	8.6%
Cc1cc(C)cc(OCC(=O)Nc2ccc(Cl)cc2C(=O)c2ccccc2)c1	-5.4%	x	0.4%	1.6%	-4.2%	1.0%[2.28 µM]
O=c1[nH]cc(N(CCCl)CCCl)c(=O)[nH]1	-17.4%	x	-14.7%	x	x	x
O=C(CN1CCOCC1)c1cccc2ccccc12	-24.0%	-1.5	u	-2.9%	5.2%	-8.8%
CCOc1ccc(NCc2cccn2-c2nnc(N3CCC(C(=O)NC(C)c4ccccc4)CC3)s2)cc1 (stereo not drawn)	20.6µM*	x	8.2µM*	x	-19.6%	6.8%
COc1cccc(-c2nn(CCC#N)cc2C(=O)Nc2ccccc2Cl)c1	u	31.5	u	-15.0%	-22.3%	x
O=C(Nc1ccc(Cl)cc1C(=O)c1ccccc1)c1ccco1	1.1%	-29.8	0.7%	23.4%	-26.1%	2.0%
CC1=C(C/C(C)=C/c2ccccc2)/C(=C/CO)[C@@H]2OC(=O)O[C@]2(C)C12CC2	8.2µM*	4.2	11.6µM*	u	-6.1%	x
c1ccc2c(N3CCNCC3)nsc2c1	10.3µM*	-53.9*	13µM*	17.4%	-9.0%	6.0%
Cc1cc(OCC(=O)NCC(O)c2ccccc2)c2c3c(c(=O)oc2c1)CCCC3 (stereo not drawn)	u	-19.3	18.4µM*	6.6%	2.3%	-0.2%
COC(=O)C1=C(c2cccc3c2S(=O)(=O)c2ccccc2-3)C[C@@H]2CC[C@H]1N2C(=O)N1CCc2cc(OC)c(OC)cc2C1	20.6µM*	-17.3	20.6µM*	-0.8%	-19.5%	4.3%
COC(/C(C)=C/C=C/C(C)=C/c1coc(C)n1)C(C)C1CC(O)C2(C)OC2C=CC(C)C2CC(CC(=O)O2)CC2OC2C(=O)O1 (stereo not drawn)	0.116µM*	29.5	0.0184µM*	u	0.7%	x
SMILES	DT40 TDP1 CPT	IL-1B inflam inh	TDP1 cell noCPT	TGFb inhibitor	HepG2 viability	TDP1 block
O=C(N/N=C/c1cccnc1)c1ccc(NC(=O)C(c2ccccc2)c2ccccc2)cc1	7.31µM*	31.1	11.6µM*	-0.6%	-5.2%	8.0%
Cn1c(O)c(/C=C2\N=c3ccccc3=C2CCNC(=S)NC2CC2)c(=O)n(C)c1=O	14.6µM*	-96.0*	23.1µM*	-12.3%	10.0%	x
COc1ccc2c(c1)CC[C@@H]1[C@@H]2CC[C@]2(C)[C@@H](NCCCCCCN3C(=O)C=CC3=O)CC[C@@H]12	u	x	22.5µM*	x	x	14.6%
CC1=C[C@H]2[C@]3(O)C(C=C(CO)C[C@]2(O)C1=O)[C@@H]1C(C)(C)[C@]1(O)[C@H](O)[C@H]3C (stereo partly drawn)	x	x	x	x	x	5.6%
Cc1ccc(C2CC3CCC(C2)N3Cc2ccccc2F)cc1 (stereo not drawn)	u	-84.6*	u	-1.2%	-5.0%	x
CCCc1cc2c(n1Cc1ccco1)C(C)C1CN(C(=O)c3ccccc3)C(C)(C(=O)OC)C21 (stereo not drawn)	x	x	x	x	x	-0.9%
COc1cc(OC2CCN(C(C)=O)CC2)ccc1C(=O)N1CCC(N2C(=O)OCc3ccccc32)CC1	x	x	x	x	x	5.1%
CCC(C)(S(=O)(=O)CC)S(=O)(=O)CC	3.0%	x	-3.5%	x	x	x
CCC1(CC)CCNC1=O	x	x	x	x	x	6.9%
Cc1c(C(=O)c2ccc3ccccc3c2)c2cccc3c2n1[C@H](CN1CCOCC1)CO3	11.9µM*	x	u	x	x	14.3%
CC[C@H](O)C(C[C@H](C)N(C)C)(c1ccccc1)c1ccccc1	44.1µM*	x	u	x	x	x
CC(C)(C)NC[C@H](O)COc1cccc2[nH]c(C#N)cc12	-7.4%	x	-14.6%	x	x	7.3%
NC(=O)CN1CCCC1=O	-9.4%[21.1 µM]	-23.1	2.91µM*!	-16.0%	-49.3%	8.5%[56.1 µM]
CCC1C(=O)OCC1Cc1cncn1C (stereo not drawn)	6.5%	x	-6.2%	x	x	12.4%[56.1 µM]
O=C(O)[C@@H]1C[C@H]2C[C@@H](CP(=O)(O)O)CC[C@H]2CN1	11.7%	x	-11.7%	-14.5%	-14.9%	-6.8%
COC(=O)C1=C(c2cccc(OCc3ccccc3)c2)C[C@@H]2CC[C@H]1N2C(=O)NCc1cccc(OC)c1	23.1µM*	u	14.6µM*	-38.1%	-3.6%	0.2%
